FLuc modulator = firefly luciferase modulation, counter-screen for miR-21 project; Potency, µM (titrated, usually from 57.5 µM), usual class: inhibitors; 360,000 tested, 6.9% active; P08659; purified FLuc, Km substrates, luminescence inhibition; further: nearly all actives have a fitted effect of over 55% in size
Target sequence (P08659 whole entry, looked up): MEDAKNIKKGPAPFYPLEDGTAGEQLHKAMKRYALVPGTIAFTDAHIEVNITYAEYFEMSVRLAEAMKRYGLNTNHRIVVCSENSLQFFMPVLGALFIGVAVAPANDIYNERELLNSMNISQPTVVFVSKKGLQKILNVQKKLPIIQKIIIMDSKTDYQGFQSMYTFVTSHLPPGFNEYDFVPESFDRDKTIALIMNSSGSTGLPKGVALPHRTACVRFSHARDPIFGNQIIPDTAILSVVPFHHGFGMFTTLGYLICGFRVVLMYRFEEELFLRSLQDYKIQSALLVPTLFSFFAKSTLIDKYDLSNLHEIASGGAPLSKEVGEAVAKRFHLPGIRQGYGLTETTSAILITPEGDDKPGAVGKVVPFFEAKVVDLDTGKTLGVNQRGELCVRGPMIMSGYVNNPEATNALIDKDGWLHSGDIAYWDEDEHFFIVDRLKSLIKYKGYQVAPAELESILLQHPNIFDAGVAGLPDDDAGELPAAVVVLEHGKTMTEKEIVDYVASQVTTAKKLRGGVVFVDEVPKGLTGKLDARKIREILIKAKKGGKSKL
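Biochemical qHTS of compounds, final roughly 60 µM downward over six points, against 10 nM purified firefly luciferase using Km concentrations of substrates (10 uM D-luciferin, 10 uM ATP) in Tris acetate pH 7.5 buffer; luminescence output.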
SMN2 splice enh = increases expression of the SMN2 splice variant; HEK293 SMN2-luciferase splicing reporter, luminescence, 30-36 h; Potency, µM (titrated, usually from 46.1 µM), actives largely listed as activators; 210,000 tested, 2.8% active; AID 1458; further: nearly all actives have a fitted effect of over 55% in size
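qHTS luciferase splicing reporter: luminescence rises when SMN2 exon 7 is included in transfected HEK293 cells. Compound exposure lasted 30-36 h at 37C, with 4.5 mM final sodium butyrate as control, followed by a ONE-Glo read.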
ELG1 repair inh = ELG1-dependent DNA repair inhibition | HEK293T ELG1-luciferase reporter, luminescence, 16 h; DNA damage induced by 5-fluorouridine | Potency, µM (doses to about 46.1 µM), actives largely listed as inhibitors | 330,000 tested, 2.3% active | AID 504467; further: nearly all actives have a fitted effect of over 55% in size
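DMSO vehicle served as the neutral condition. Each well held 2,000 cells given 5-fluorouridine plus compound; after 16 hr at 37 °C/5% CO2, ONE-Glo was added and luciferase measured 30 min later.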
ELG1 genotoxic = genotoxicity induction in ELG1-luciferase HEK293T cells; HEK293T ELG1-luciferase reporter, luminescence, 16 h; Potency, µM (highest dose often 46 µM), most hits filed as activators; 330,000 tested, 1.3% active; further: nearly all actives have a fitted effect of over 60% in size
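HEK293T cells expressing luciferase-tagged ELG1 were treated with compound or DMSO for 16 hr at 37°C. Luciferase activity was then read after 30 min with ONE-Glo at room temperature; rising signal flags genetic stress.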
NPC1 promoter act = activates the NPC1 promoter; Huh7 NPC1 promoter luciferase reporter, 24 h; Potency, µM (doses to about 9.22 µM), hits mostly activators; 320,000 tested, 2.4% active; further: nearly all actives have a fitted effect of over 60% in size
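Luminescence from an NPC1 promoter-driven luciferase reporter in stably transfected Huh7 cells was measured after 24 h compound treatment at 37 °C, followed by 10 min ambient incubation with luciferase detection reagent.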
Rab9 promoter act = activators of Rab9 promoter; Huh7 Rab9 promoter-luciferase reporter, luminescence, 24 h; Potency, µM (series often up to 9.22 µM), usual class: activators; 320,000 tested, 2.8% active; AID 485297; further: nearly all actives have a fitted effect of over 60% in size
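Stable Rab9-luc Huh7, 1500 cells/well, 2 h settle; cmpd in DMSO, 24 h, 37 °C/5% CO2; luciferase reagent 10 min RT; luminescence.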
Hits are given with their value. Hits are enriched below; roughly 9.2% of the tested compounds scored in any of these assays. The call rests on the fitted dose curve; in most records, active means well fitted curve in the direction sought with a large enough effect; inconclusive means small, poorly fitted or top-dose-only effect, or another doubt; inactive means no such curve, though single readings can be large; an effect the other way counts as inactive or inconclusive.

c1ccc(NCC2OCc3ccccc3CO2)cc1 was read as FLuc modulator 24µM, SMN2 splice enh 16µM, ELG1 repair inh inconclusive, ELG1 genotoxic inconclusive, NPC1 promoter act 4µM and Rab9 promoter act 2.5µM.
For C=CCN1C(=O)/C(=C/c2ccc(O)c(OC)c2)S/C1=N/c1nccs1 the results were FLuc modulator inactive, SMN2 splice enh inactive, ELG1 repair inh 23µM, ELG1 genotoxic inactive, NPC1 promoter act inactive and Rab9 promoter act inactive.
`O=C(Nc1ccc(S(=O)(=O)N2CCCCCC2)cc1)c1cc(=O)c2ccccc2o1` gave FLuc modulator inactive and SMN2 splice enh inactive.
CC(C)C(OC(=O)CN1C(=O)COc2ccccc21)C(=O)NC1CCCC1 (stereo not given) was read as FLuc modulator inactive, SMN2 splice enh inactive, ELG1 repair inh inactive, ELG1 genotoxic inactive, NPC1 promoter act inactive and Rab9 promoter act inactive.
For C/C(=N\NC(=O)c1cc2ccccc2cc1O)c1cccs1 the results were FLuc modulator 3.8µM, ELG1 repair inh inconclusive, ELG1 genotoxic inconclusive, NPC1 promoter act 0.56µM and Rab9 promoter act 0.63µM.
Screening O=C(CSc1ncc(S(=O)(=O)c2ccc(Cl)cc2)c(=O)[nH]1)Nc1ccc2c(c1)OCCO2 returned FLuc modulator 12µM and SMN2 splice enh inactive.
`COc1cccc(Cn2c(CNS(=O)(=O)c3ccc(C(C)(C)C)cc3)nc3cccnc32)c1` gave FLuc modulator inactive.
`Cc1ccc(-c2cc(C(F)(F)F)n3ncc(C(=O)N4CCN(C)CC4)c3n2)cc1` gave FLuc modulator inactive, SMN2 splice enh inactive, ELG1 repair inh 9.2µM, ELG1 genotoxic inactive, NPC1 promoter act inactive and Rab9 promoter act inactive.
`CCOC(=O)c1ccoc1CSCc1ccc(C(=O)OC)o1` gave FLuc modulator inactive, SMN2 splice enh inactive, ELG1 repair inh inactive, ELG1 genotoxic 21µM, NPC1 promoter act inactive and Rab9 promoter act inactive.
`C[C@H](O)Cn1cnc2c1c(=O)n(C)c(=O)n2C` gave SMN2 splice enh inactive.
NC(=O)C1CCCN(C(=O)CCC(=O)c2cccs2)C1 (stereo not given) was read as ELG1 repair inh inactive and ELG1 genotoxic inactive.
For O=C(NC1CCCC1)c1ccccc1-c1nc2ccccc2[nH]1 the results were FLuc modulator inactive, SMN2 splice enh 11µM, ELG1 repair inh inactive, ELG1 genotoxic inactive, NPC1 promoter act inactive and Rab9 promoter act inactive.
Screening O=c1[nH]c(-c2ccccn2)nc2sc(-c3ccccc3)cc12 returned FLuc modulator 2.1µM, SMN2 splice enh 8.9µM, ELG1 repair inh inconclusive, ELG1 genotoxic 7.3µM, NPC1 promoter act 3.5µM and Rab9 promoter act inconclusive.
For O=C(CSc1nnc(Cc2ccccc2)n1Cc1ccco1)NC12CC3CC(CC(C3)C1)C2 the results were FLuc modulator inactive, SMN2 splice enh inactive, ELG1 repair inh inconclusive, ELG1 genotoxic inactive, NPC1 promoter act inactive and Rab9 promoter act inactive.
`COc1cccc(F)c1C(C[N+](=O)[O-])c1c(N)n(C)c(=O)n(C)c1=O` (stereo not given) gave FLuc modulator inactive, ELG1 repair inh 18µM, ELG1 genotoxic inactive, NPC1 promoter act inactive and Rab9 promoter act inactive.
For Cc1[nH]c2ccccc2c1/C=N/Nc1ccc([N+](=O)[O-])cc1 the results were FLuc modulator inconclusive, ELG1 repair inh inactive, ELG1 genotoxic inactive, NPC1 promoter act inactive and Rab9 promoter act inactive.
For CCCn1c(N)c(N(CCOC)C(=O)c2c(CC)noc2C)c(=O)[nH]c1=O the results were FLuc modulator inactive, ELG1 repair inh inactive, ELG1 genotoxic inactive, NPC1 promoter act inactive and Rab9 promoter act inactive.
`NS(=O)(=O)c1ccc(N=Cc2c(O)c3ccccc3oc2=O)cc1` gave FLuc modulator inactive, SMN2 splice enh inactive, ELG1 repair inh inactive, ELG1 genotoxic inactive, NPC1 promoter act inactive and Rab9 promoter act inactive.
Screening COc1cccc(CNC(=O)c2ccc3c(c2)nnn3C2CCCC2)c1 returned FLuc modulator inactive.
Screening Cn1ccs/c1=N\C(=O)Nc1ccccc1 returned FLuc modulator 10.7µM, ELG1 repair inh inconclusive, ELG1 genotoxic inconclusive, NPC1 promoter act 2.51µM and Rab9 promoter act 3.16µM.
For CCOC(=O)Cn1nnnc1C(C(C)C)N(Cc1cc2c(C)cc(C)cc2[nH]c1=O)C1CCCC1 (stereo not given) the results were FLuc modulator inactive, SMN2 splice enh inactive, ELG1 repair inh 18µM, ELG1 genotoxic inactive, NPC1 promoter act inactive and Rab9 promoter act inactive.
For CCN(CC)c1ccc(C(=O)NNC(=O)CCl)cc1 the results were FLuc modulator inactive, SMN2 splice enh inactive, ELG1 repair inh inactive, ELG1 genotoxic inactive, NPC1 promoter act inactive and Rab9 promoter act inactive.
`CCN(CC)C(=O)c1cc(-c2ccc3c(c2)OCO3)on1` gave FLuc modulator 9.5µM, ELG1 repair inh inconclusive, ELG1 genotoxic inconclusive, NPC1 promoter act 4µM and Rab9 promoter act 3.5µM.
`Cc1ccc(NC(=O)Cn2c(=O)n(Cc3ccccc3)c(=O)c3c2c2cc(C)ccc2n3C)cc1` gave FLuc modulator inactive.
Screening O=C(N/N=C/c1cccc(F)c1)NC1CCCCC1 returned FLuc modulator inconclusive, SMN2 splice enh inactive, ELG1 repair inh inconclusive, ELG1 genotoxic inactive, NPC1 promoter act inactive and Rab9 promoter act inactive.
Screening O=S(=O)(c1ccccc1)N1CCC[C@@]2(CCN(c3cccc(-c4ccccc4)c3)C2)C1 returned SMN2 splice enh inactive.
Screening Cc1cccc(NC(=O)CN2C(=O)CCS(=O)(=O)c3ccccc32)c1C returned FLuc modulator inactive, ELG1 repair inh inactive, ELG1 genotoxic inactive, NPC1 promoter act inactive and Rab9 promoter act inactive.
For CCCCc1ccc(Nc2ncccc2C#N)cc1 the results were FLuc modulator 9.53µM, SMN2 splice enh inconclusive, ELG1 repair inh inconclusive, ELG1 genotoxic inconclusive, NPC1 promoter act inconclusive and Rab9 promoter act 2.82µM.
`Cc1ccc(-c2cc(C(=O)N/N=C/c3ccco3)n[nH]2)s1` gave FLuc modulator inconclusive, SMN2 splice enh inactive, ELG1 repair inh inactive, ELG1 genotoxic inactive, NPC1 promoter act inactive and Rab9 promoter act inactive.
For c1ccc(SCc2nc(-c3ccncc3)no2)cc1 the results were FLuc modulator 17µM, SMN2 splice enh 11µM, ELG1 repair inh inconclusive, ELG1 genotoxic 15µM, NPC1 promoter act 4µM and Rab9 promoter act inconclusive.

Assay outcomes: PubChem, National Center for Advancing Translational Sciences (NCATS)
